Measured values taken from article PMC7862700, “An all-to-all approach to the identification of sequence-specific readers for epigenetic DNA modifications on cytosine”.

Experiments:
Assay in all cases: DAPPL (digital affinity profiling via proximity ligation, sequencing); 10 mM Tris-HCl pH 7.5, 50 mM NaCl, 1 mM DTT, 4% glycerol, room temperature, 30 min; GST-TFs on glutathione beads, 16-mer random dsDNA library, 0.1% formaldehyde crosslink after washing; high values mean tight binding
FLI1 = target: T1, FLI1 (Homo sapiens, UniProt Q01543 1-452); details: protein: recombinant; tags: N-terminal GST; dsDNA, one strand shown
T1 sequence: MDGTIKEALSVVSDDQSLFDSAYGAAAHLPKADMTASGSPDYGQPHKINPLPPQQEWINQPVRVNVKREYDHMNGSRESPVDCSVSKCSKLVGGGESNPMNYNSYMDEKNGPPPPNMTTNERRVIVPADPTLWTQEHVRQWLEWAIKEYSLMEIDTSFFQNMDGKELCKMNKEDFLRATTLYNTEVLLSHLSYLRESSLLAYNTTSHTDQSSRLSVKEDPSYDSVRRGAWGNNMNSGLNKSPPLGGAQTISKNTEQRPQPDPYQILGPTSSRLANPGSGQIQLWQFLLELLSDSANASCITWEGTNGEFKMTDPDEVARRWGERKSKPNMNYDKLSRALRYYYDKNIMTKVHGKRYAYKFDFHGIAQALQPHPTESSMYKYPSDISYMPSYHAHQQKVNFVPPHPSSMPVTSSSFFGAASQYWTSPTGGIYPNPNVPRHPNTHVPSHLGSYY
Procedure, shortened: (§1)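 Binding signal is given per hexamer as its read frequency for a factor divided by its frequency in the tag-only sample. GST-fused human transcription factors were expressed in yeast, captured on glutathione beads, barcoded with DNA and pooled with that sample, then incubated with 200 nmole of a 16-mer random double-stranded DNA library in Tris/NaCl/DTT/glycerol buffer for 30 min at room temperature. The pools were then washed, crosslinked, proximity-ligated, amplified by PCR and sequenced on an Illumina NextSeq500.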

ELK1 = target: T2, ELK1 (Homo sapiens, UniProt P19419 1-428); details: protein: recombinant; tags: N-terminal GST; dsDNA, one strand shown
T2 sequence: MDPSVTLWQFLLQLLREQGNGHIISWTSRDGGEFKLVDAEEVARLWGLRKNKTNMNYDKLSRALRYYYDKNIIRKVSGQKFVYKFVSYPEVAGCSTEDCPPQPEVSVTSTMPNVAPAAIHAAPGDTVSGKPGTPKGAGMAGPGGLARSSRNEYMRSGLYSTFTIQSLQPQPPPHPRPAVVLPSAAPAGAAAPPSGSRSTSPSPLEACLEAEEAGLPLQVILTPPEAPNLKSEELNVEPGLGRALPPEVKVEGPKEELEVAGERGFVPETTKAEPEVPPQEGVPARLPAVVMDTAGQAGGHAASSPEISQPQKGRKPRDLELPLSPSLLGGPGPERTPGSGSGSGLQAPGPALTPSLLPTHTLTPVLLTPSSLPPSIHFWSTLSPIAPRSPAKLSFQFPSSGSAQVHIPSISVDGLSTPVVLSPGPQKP
Procedure, shortened: as §1

GABPA = target: T3, GABPA (Homo sapiens, UniProt Q06546 1-454); details: protein: recombinant; tags: N-terminal GST; dsDNA, one strand shown
T3 sequence: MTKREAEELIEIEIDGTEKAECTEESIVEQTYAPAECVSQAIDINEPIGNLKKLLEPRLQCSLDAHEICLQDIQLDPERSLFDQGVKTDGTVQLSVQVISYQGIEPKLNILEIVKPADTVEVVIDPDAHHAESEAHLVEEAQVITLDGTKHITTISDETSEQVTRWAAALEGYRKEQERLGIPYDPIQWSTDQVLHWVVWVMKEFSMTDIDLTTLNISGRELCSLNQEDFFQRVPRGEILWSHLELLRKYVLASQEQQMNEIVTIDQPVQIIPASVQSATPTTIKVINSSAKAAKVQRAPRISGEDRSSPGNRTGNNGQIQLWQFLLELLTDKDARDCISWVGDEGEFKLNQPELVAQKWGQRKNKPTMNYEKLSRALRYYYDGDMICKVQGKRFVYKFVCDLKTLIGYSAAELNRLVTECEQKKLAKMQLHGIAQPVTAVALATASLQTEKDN
Procedure, shortened: as §1

ERG = target: T4, ERG (Homo sapiens, UniProt P11308 1-479); details: protein: recombinant; tags: N-terminal GST; dsDNA, one strand shown
T4 sequence: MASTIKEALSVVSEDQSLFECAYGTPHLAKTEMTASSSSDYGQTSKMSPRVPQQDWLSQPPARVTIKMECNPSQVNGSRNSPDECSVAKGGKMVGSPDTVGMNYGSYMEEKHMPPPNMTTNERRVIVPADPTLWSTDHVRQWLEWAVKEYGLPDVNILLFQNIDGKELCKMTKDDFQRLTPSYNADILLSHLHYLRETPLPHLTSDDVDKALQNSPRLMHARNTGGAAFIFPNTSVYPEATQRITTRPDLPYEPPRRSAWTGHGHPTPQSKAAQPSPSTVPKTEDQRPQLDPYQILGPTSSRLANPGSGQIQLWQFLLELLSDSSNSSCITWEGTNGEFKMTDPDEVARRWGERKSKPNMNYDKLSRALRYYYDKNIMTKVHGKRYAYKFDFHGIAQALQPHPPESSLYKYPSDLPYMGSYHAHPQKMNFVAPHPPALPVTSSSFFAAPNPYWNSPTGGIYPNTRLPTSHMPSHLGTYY
Procedure, shortened: as §1

ELF1 = ELF1 (Homo sapiens, UniProt P32519 1-619); details: protein: recombinant; tags: N-terminal GST; dsDNA, one strand shown
Procedure, shortened: as §1

EHF = target: T5, EHF (Homo sapiens, UniProt Q9NZC4 1-300); details: protein: recombinant; tags: N-terminal GST; dsDNA, one strand shown
T5 sequence: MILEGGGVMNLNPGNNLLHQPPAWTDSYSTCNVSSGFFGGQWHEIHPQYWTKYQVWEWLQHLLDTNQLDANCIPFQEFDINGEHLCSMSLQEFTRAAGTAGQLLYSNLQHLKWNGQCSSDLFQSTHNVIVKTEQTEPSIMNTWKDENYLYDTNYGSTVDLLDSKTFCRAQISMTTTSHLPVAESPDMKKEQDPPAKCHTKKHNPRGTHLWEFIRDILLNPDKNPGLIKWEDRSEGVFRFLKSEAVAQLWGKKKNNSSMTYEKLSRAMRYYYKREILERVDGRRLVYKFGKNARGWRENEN
Procedure, shortened: as §1

SPI1 = SPI1 (Homo sapiens, UniProt P17947 1-270); details: protein: recombinant; tags: N-terminal GST; dsDNA, one strand shown
Procedure, shortened: as §1

SPIB = SPIB (Homo sapiens, UniProt Q01892 1-262); details: protein: recombinant; tags: N-terminal GST; dsDNA, one strand shown
Procedure, shortened: as §1

ELK3 = target: T6, ELK3 (Homo sapiens, UniProt P41970 1-407); details: protein: recombinant; tags: N-terminal GST; dsDNA, one strand shown
T6 sequence: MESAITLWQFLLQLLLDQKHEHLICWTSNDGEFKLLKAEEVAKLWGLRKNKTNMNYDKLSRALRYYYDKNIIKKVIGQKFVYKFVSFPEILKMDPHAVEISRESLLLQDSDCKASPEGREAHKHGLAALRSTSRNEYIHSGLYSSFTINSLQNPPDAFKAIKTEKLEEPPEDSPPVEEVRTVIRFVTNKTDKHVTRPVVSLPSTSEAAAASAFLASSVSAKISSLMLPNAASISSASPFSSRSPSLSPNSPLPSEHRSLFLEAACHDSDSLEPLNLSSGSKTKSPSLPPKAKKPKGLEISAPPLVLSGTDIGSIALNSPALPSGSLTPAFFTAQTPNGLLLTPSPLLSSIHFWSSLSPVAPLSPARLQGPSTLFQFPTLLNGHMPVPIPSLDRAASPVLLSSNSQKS
Procedure, shortened: as §1

FEV = target: T7, FEV (Homo sapiens, UniProt Q99581 1-238); details: protein: recombinant; tags: N-terminal GST; dsDNA, one strand shown
T7 sequence: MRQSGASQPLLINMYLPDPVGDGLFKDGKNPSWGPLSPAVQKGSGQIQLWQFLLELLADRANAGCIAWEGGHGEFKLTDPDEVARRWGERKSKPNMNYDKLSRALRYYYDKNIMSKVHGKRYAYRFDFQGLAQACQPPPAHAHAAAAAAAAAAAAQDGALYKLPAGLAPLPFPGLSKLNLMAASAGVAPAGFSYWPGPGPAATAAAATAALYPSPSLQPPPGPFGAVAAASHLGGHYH
Procedure, shortened: as §1

ETV5 = ETV5 (Homo sapiens, UniProt P41161 1-510); details: protein: recombinant; tags: N-terminal GST; dsDNA, one strand shown
Procedure, shortened: as §1

HSF1 = HSF1 (Homo sapiens, UniProt Q00613 1-529); details: protein: recombinant; tags: N-terminal GST; chain copies: 3; dsDNA, one strand shown
Procedure, shortened: as §1

SPIC = target: T8, SPIC (Homo sapiens, UniProt Q8N5J4 1-248); details: protein: recombinant; tags: N-terminal GST; dsDNA, one strand shown
T8 sequence: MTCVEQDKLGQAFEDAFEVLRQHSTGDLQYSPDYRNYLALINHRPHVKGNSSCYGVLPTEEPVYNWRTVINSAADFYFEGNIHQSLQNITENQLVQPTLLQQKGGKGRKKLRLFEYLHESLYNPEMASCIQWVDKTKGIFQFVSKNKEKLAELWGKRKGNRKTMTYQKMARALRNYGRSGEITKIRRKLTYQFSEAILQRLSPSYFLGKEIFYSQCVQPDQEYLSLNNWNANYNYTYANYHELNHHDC
Procedure, shortened: as §1

ELF4 = ELF4 (Homo sapiens, UniProt Q99607 1-663); details: protein: recombinant; tags: N-terminal GST; dsDNA, one strand shown
Procedure, shortened: as §1

ELK4 = target: T9, ELK4 (Homo sapiens, UniProt P28324-2 1-405); details: protein: recombinant; tags: N-terminal GST; dsDNA, one strand shown
T9 sequence: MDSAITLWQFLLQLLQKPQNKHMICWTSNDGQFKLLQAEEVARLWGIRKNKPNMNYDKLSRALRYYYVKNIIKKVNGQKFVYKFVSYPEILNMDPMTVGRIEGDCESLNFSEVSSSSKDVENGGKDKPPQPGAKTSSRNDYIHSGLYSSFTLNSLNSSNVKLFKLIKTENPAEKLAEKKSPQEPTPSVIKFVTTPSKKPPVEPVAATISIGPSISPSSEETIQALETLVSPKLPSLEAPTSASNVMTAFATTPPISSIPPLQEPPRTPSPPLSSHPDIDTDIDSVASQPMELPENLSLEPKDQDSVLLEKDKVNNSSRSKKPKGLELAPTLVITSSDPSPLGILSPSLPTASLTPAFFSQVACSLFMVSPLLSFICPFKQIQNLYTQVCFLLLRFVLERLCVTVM
Procedure, shortened: as §1

ETV2 = target: T10, ETV2 (Homo sapiens, UniProt O00321 1-342); details: protein: recombinant; tags: N-terminal GST; dsDNA, one strand shown
T10 sequence: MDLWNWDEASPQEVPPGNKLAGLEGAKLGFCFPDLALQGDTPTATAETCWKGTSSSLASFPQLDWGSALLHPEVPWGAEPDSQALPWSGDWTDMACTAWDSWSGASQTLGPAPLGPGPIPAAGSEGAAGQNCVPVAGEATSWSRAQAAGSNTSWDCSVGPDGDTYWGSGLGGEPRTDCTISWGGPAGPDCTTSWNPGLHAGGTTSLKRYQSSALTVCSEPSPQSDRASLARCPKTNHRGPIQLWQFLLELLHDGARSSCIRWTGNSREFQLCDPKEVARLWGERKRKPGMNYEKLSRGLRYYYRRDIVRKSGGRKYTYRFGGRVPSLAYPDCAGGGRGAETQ
Procedure, shortened: as §1

ELF3 = target: T11, ELF3 (Homo sapiens, UniProt P78545 1-371); details: protein: recombinant; tags: N-terminal GST; dsDNA, one strand shown
T11 sequence: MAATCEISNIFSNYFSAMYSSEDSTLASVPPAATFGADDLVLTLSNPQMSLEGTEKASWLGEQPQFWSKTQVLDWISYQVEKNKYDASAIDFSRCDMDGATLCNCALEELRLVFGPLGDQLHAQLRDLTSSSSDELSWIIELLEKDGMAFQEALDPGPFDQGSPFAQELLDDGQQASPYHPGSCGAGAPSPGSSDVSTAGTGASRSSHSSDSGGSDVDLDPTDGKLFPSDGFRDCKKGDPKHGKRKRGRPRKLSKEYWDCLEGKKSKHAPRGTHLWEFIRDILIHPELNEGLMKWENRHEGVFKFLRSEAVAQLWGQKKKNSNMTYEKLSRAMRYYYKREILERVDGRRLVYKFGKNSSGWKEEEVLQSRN
Procedure, shortened: as §1

CRX = CRX (Homo sapiens, UniProt O43186 1-299); details: protein: recombinant; tags: N-terminal GST; dsDNA, one strand shown
Procedure, shortened: as §1

ETV1 = ETV1 (Homo sapiens, UniProt P50549 1-477); details: protein: recombinant; tags: N-terminal GST; dsDNA, one strand shown
Procedure, shortened: as §1

Chain of ETV5 (P41161 whole entry): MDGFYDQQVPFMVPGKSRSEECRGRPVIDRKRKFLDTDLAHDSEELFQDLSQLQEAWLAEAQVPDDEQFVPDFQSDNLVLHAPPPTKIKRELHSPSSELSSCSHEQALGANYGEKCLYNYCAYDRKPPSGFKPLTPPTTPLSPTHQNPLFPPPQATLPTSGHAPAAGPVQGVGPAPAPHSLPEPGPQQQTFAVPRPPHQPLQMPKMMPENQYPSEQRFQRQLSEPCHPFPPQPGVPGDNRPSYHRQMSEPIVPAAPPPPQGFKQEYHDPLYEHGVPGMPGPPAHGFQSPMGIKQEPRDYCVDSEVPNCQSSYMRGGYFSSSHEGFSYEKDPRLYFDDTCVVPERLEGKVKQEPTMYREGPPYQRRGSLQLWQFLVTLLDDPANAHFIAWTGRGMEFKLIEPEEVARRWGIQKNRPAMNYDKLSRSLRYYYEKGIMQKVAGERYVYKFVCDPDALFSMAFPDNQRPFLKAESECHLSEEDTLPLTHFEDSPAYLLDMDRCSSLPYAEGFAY
Chain of CRX (O43186 whole entry): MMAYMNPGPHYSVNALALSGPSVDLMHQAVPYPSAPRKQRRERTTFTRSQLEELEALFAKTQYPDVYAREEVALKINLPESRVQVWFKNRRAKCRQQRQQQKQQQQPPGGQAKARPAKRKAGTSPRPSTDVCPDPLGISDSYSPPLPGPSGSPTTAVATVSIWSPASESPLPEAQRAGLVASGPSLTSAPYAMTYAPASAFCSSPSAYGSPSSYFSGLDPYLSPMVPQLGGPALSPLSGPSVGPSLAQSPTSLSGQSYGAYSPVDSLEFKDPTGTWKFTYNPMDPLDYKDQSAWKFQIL
Chain of HSF1 (Q00613 whole entry): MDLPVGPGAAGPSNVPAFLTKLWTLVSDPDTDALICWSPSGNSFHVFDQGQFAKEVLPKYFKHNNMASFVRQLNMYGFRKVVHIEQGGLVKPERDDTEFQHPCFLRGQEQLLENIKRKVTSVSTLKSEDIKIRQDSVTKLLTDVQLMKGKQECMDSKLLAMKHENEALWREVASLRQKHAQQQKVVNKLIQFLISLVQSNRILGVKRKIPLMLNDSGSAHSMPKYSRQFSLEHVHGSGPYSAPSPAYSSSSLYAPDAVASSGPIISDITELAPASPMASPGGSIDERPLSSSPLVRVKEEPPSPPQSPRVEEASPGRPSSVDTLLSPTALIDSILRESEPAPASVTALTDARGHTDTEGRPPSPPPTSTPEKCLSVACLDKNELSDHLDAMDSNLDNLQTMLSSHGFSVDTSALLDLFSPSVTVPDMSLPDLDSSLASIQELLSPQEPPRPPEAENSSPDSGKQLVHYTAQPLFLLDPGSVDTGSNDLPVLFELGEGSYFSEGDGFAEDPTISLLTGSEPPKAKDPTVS
Chain of SPIB (Q01892 whole entry): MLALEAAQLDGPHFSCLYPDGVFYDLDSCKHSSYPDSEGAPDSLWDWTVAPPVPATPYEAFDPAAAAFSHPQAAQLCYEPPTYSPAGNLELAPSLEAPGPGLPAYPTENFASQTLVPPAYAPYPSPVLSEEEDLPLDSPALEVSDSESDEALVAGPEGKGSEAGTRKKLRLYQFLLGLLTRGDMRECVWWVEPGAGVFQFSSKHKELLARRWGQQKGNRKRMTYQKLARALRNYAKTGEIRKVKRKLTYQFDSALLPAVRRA
Chain of ETV1 (P50549 whole entry): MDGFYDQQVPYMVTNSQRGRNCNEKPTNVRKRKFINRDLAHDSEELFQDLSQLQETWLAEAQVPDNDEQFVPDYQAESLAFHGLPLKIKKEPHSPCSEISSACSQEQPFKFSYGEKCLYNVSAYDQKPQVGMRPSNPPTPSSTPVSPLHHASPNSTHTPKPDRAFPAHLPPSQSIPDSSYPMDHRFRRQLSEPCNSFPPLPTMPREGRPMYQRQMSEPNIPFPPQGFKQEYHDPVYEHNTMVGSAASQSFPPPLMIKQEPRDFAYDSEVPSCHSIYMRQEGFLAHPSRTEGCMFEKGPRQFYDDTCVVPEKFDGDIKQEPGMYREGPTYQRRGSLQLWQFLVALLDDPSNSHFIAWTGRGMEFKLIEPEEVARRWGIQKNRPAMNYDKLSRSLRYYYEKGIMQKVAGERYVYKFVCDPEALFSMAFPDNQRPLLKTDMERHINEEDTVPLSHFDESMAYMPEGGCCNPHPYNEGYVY
Chain of ELF1 (P32519 whole entry): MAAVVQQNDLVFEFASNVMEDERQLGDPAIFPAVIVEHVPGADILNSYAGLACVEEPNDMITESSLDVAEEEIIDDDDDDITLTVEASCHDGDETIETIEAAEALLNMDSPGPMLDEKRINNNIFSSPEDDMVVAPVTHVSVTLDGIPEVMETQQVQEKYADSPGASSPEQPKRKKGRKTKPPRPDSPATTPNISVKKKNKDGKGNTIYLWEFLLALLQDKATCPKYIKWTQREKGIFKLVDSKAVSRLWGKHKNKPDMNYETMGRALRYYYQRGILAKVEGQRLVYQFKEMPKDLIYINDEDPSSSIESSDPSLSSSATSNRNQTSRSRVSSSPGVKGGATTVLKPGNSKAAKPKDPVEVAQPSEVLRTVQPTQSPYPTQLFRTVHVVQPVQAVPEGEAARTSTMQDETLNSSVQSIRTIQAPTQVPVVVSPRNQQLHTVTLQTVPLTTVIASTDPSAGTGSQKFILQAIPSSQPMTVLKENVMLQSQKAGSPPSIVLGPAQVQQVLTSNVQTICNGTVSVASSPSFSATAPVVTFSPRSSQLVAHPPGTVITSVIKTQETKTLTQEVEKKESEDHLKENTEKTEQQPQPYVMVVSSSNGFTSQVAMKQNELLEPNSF
Chain of ELF4 (Q99607 whole entry): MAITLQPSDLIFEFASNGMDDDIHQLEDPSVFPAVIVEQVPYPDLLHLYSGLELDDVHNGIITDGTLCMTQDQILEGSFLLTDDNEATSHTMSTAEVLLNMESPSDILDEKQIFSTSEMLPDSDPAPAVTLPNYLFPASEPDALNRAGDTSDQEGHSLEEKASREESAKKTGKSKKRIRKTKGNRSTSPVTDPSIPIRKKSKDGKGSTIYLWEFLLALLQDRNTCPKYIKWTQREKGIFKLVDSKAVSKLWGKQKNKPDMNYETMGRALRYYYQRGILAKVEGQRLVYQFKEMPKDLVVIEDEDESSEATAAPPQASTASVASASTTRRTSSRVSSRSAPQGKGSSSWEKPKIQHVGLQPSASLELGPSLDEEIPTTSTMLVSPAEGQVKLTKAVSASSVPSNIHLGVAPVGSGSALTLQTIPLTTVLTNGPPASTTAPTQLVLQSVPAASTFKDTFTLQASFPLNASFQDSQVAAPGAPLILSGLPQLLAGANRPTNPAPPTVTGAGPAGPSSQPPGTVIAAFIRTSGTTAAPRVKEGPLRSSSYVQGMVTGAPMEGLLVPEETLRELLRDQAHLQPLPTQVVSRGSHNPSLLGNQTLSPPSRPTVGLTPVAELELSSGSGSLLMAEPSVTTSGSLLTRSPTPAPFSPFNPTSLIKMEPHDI

For CTGTAT, the binding signal (FLI1) was 1.35 fold enrichment (6-mer frequency, TF over GST control), the binding signal (ELK1) was 1.28 fold enrichment (6-mer frequency, TF over GST control) and the binding signal (GABPA) was 1.31 fold enrichment (6-mer frequency, TF over GST control). The binding signal (ERG) was 1.18 fold enrichment (6-mer frequency, TF over GST control), the binding signal (ELF1) was 1.24 fold enrichment (6-mer frequency, TF over GST control) and the binding signal (EHF) was 1.3 fold enrichment (6-mer frequency, TF over GST control). The binding signal (SPI1) was 1.23 fold enrichment (6-mer frequency, TF over GST control), the binding signal (SPIB) was 1.31 fold enrichment (6-mer frequency, TF over GST control) and the binding signal (ELK3) was 1.31 fold enrichment (6-mer frequency, TF over GST control). For the same sequence, the binding signal (FEV) was 1.34 fold enrichment (6-mer frequency, TF over GST control), the binding signal (ETV5) was 1.35 fold enrichment (6-mer frequency, TF over GST control) and the binding signal (HSF1) was 1.18 fold enrichment (6-mer frequency, TF over GST control). For the same sequence, the binding signal (SPIC) was 1.51 fold enrichment (6-mer frequency, TF over GST control), the binding signal (ELF4) was 1.22 fold enrichment (6-mer frequency, TF over GST control) and the binding signal (ELK4) was 1.29 fold enrichment (6-mer frequency, TF over GST control). For the same sequence, the binding signal (ETV2) was 1.25 fold enrichment (6-mer frequency, TF over GST control), the binding signal (ELF3) was 1.13 fold enrichment (6-mer frequency, TF over GST control) and the binding signal (CRX) was 1.17 fold enrichment (6-mer frequency, TF over GST control). The binding signal (ETV1) was 1.39 fold enrichment (6-mer frequency, TF over GST control).
